Several values for one entry are separate records, joined by “and”; a condition that tells them apart may be missing. Equal entries are not always repeated. This is part of a sample that, as a whole, favours compounds with a hit. Of some 83,000 tested, about 20% had one in any assay.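 Single-dose data. Exposure time 48 hours. Values below 10 considered active.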 Activity calls are given as the source filed them.
Tested on: A549/ATCC NSCLC
Assay: NCI-60 one-dose screen, 48 h (100 = growth as untreated, 0 = no growth, -100 = all killed)
Conditions: 10 µM unless noted
Method: Growth inhibition of the A549/ATCC human Non-Small Cell Lung tumor cell line is measured as a screen for anti-cancer activity. Cells are grown in 96 well plates and exposed to the test compound for 48 hours. Compounds are tested at a single concentration, which is 10^-5 M for most compounds. The reported endpoint is percent growth (GI% or GIPRCNT), where numbers from 0 - 100% represent growth inhibition, and numbers from -100% - 0 represent cell death. For example, a value of 40 represents 60% growth inhibition. A value of 0 means no net growth occurred over the course of the experiment. A value of -40 indicates 40% of cells at the beginning of the experiment died by the end of the experiment. A value of -100 means all cells are dead at the end of the experiment.
NCI-60 Human Tumor Cell Lines Screen was performed using the standard one-dose NCI protocol, which is described in more detail at https://dtp.cancer.gov/discovery_development/nci-60/default.htm.
Compounds with GIPRCNT values below 10 were considered active. Activity score was based on GIPRCNT using the following formula: […]
Score is 0 for GIPRCNT values of 100 or above, 50 for GIPRCNT values of 0, and 100 for GIPRCNT values of -100.

SMILES	growth
O=C(O)C#Cc1ccc(Cl)cc1	87.2% (inactive)
O=C(O)c1cc(=O)[nH]c(=O)[nH]1	98.3% (inactive)
CCOP(C)(=O)/C(Cc1ccc(OC)c(OC)c1)=N\O (stereo not given)	108% (inactive)
O=C(O)c1ccc2c3ccc(C(=O)O)c4c(C(=O)O)ccc(c5ccc(C(=O)O)c1c25)c43	92.1% (inactive)
O=P(O)(O)OC1C(OP(=O)(O)O)C(OP(=O)(O)O)C(OP(=O)(O)O)C(OP(=O)(O)O)C1OP(=O)(O)O.[Cu+2] (stereo not given)	64.1% (inactive)
COc1ccc(/C=C/C(=O)O)cc1OC	99.7% (inactive) and 104% (inactive)
CC(C)(C)C1=CC(=O)C(C(C)(C)C)=CC1=O	98.5% (inactive) and 91% (inactive)
O=C(O)c1cccc(Br)c1	98.8% (inactive) and 87% (inactive)
O=C(O)/C=C/C=C/c1ccccc1	98.4% (inactive) and 97.8% (inactive)
Nc1nc(=S)c2[nH]cnc2[nH]1	31.7% (inactive) and 2.46% (active)
COc1ccc2nccc(Cl)c2c1	91.9% (inactive)
OCc1cccc(F)c1	99.3% (inactive)
Cc1cc2ccccc2c2cc3ccccc3cc12	92.7% (inactive)
Cn1c(N)c(N=O)c(=O)n(C)c1=O	106% (inactive) and 96.8% (inactive)
CC(=O)Oc1cc(C(C)C)c(OCCN(C)C)cc1C	-83.3% (active) and 99.8% (inactive)
Cn1c(-c2ccccc2)cc(=O)cc1-c1ccccc1	96.4% (inactive)
CCCCCCCCCCCCCCCCC(=O)O	104% (inactive)
O=C1C=CC(n2cc(F)c(=O)[nH]c2=O)O1 (stereo not given)	50.7% (inactive)
O=[N+]([O-])c1ccc(N2CCN=N2)cc1	82.2% (inactive)
OCc1ccccc1F	93.4% (inactive)

SMILES	growth
O=COCCCc1ccccc1	83.7% (inactive)
C(=N\OCCc1ccccc1)/c1ccccn1	102% (inactive) and 101% (inactive)
CN(C=O)c1ccccc1	105% (inactive)
CCOP(=O)(OCC)/C(C#N)=C/c1c(C)[nH]c2ccccc12	93.1% (inactive)
O=S(=O)(O)c1ccc2cc(O)ccc2c1	111% (inactive)
COc1ccc(S(=O)(=O)c2ccc(F)cc2)cc1	82.4% (inactive)
CCCCOC1NC(=O)NC(=O)C1(F)C(=O)OCC (stereo not given)	48.8% (inactive) and 46.3% (inactive)
CNc1ccc(O)cc1	104% (inactive) and 114% (inactive)
S=c1nn[nH]n1C1CCCCC1	106% (inactive)
CCOc1ccc(/C=C\C(=O)O)cc1	104% (inactive)
Clc1ccc2c(c1)N(C1CCCN(Cc3ccccc3)C1)c1ccccc1S2 (stereo not given)	35% (inactive)
NNc1ncnc2cccc(Cl)c12	81.1% (inactive)
Nc1ccc(O)c(C(=O)O)c1	105% (inactive) and 97% (inactive)
Cc1ccc(S(=O)(=O)n2ccnc2)cc1	89.1% (inactive)
OC(CC(c1ccccc1)c1cccc2ccccc12)(c1ccccc1)c1ccccc1 (stereo not given)	73.7% (inactive) and 79.1% (inactive)
Nc1[nH][nH]c(=O)c1N=Nc1ccccc1	103% (inactive) and 110% (inactive)
OCCS	95.1% (inactive)
N=C(N=C(N)N)N1CCOCC1	103% (inactive) and 94.2% (inactive)
COc1ccc(/C=N/Nc2nc3ccccc3s2)cc1	93.9% (inactive)
CNc1ccc(Cl)cc1S(=O)(=O)c1ccccc1[N+](=O)[O-]	23.3% (inactive) and 94.4% (inactive)

— PubChem BioAssay (NCI)
